Pf growth 96h – Primary qHTS for delayed death inhibitors of the malarial parasite plastid, 96 hour incubation | P. falciparum luciferase reporter growth, 96 h | Potency, µM (top dose mostly 28.7 µM), for the others: at the highest dose activity change, negative = inhibition, usual class: inhibitors | hit rate 6.9% among 320,000 | AID 504834, 2011; also: potency is read from the fitted curve at half-maximal effect; % is scaled to controls: 0 for no effect and ±100 for the full control effect
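Compounds incubated with erythrocytes infected by luciferase-expressing P. falciparum (2% hematocrit, 0.05% parasitemia final) for 96 hours, 37 C in 5% CO2. Growth inhibition scored as decreased luciferase luminescence.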
HCV inh – qHTS Assay for Inhibitors of Hepatitis C Virus (HCV) | Potency, µM (top dose mostly 41.8 µM), inactives show top-dose activity change, negative = inhibition, hits mostly inhibitors | Huh7.5.1 HCVcc-Cre infection, luciferase reporter, 44 h | hit rate 3.4% among 340,000; also: potency is read from the fitted curve at half-maximal effect; % is scaled to controls: 0 for no effect and ±100 for the full control effect
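A cell-based infection assay in which seeded cells (1,000 per well) receive test compound after 4 h, are inoculated with HCVcc-Cre at approximately 0.5 moi, and are incubated 44 h before luminescence detection.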
AMA1-RON2 inh – qHTS for Inhibitors of AMA1-RON; Towards Development of Antimalarial Drug Lead: Primary Screen; Plasmodium falciparum AMA1 (3D7) - RON2 peptide interaction; AlphaScreen AMA1-biotinylated RON2 peptide binding; Potency, µM (highest dose often 58.2 µM), for the others: top-dose activity change, negative = inhibition, most hits filed as inhibitors; hit rate 0.2% among 360,000;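 also: potency is read from the fitted curve at half-maximal effect; 0% = vehicle wells and -100% = peptide control; nearly all actives have a fitted effect of over 45% in size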
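AMA1 (3D7) with his tag at 25 nM final met compounds first, then biotinylated RON2 peptide at 25 nM; detection used donor plus acceptor beads, 10 µg/mL apiece, read by AlphaScreen after 30 min at room temperature.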
Pf growth 48h – Primary qHTS for delayed death inhibitors of the malarial parasite plastid, 48 hour incubation | Potency, µM (doses to about 28.7 µM), for inactives: at the highest dose activity change, negative = inhibition, actives largely listed as inhibitors | AID 504832, 2011 | P. falciparum luciferase growth in erythrocytes, 48 h | hit rate 5.9% among 310,000; also: potency is read from the fitted curve at half-maximal effect; % is scaled to controls: 0 for no effect and ±100 for the full control effect
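Growth was read as firefly luciferase luminescence after a 48 h, 37 C, 5% CO2 exposure of compounds to reporter-bearing P. falciparum cultures (0.1% parasitemia, 2% hematocrit final) in Albumax-supplemented RPMI 1640.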
Cycloheximide cs – Cycloheximide Counterscreen for Small Molecule Inhibitors of Shiga Toxin; cell reporter, cycloheximide protein synthesis inhibition counterscreen; max response, %; hit rate 12% among 300,000; AID 2314, 2010; in the data active = max response mostly above about 13%, no sharp cut-off; inactive = mostly below about 14%; also: read at 38.3 µM for the half of the compounds with a filed dose; 0% is about no effect
Shiga toxin inh – A qHTS for Small Molecule Inhibitors of Shiga Toxin | Vero cells, Shiga toxin protein synthesis inhibition reporter | hit rate 9.2% among 290,000 | inhibition, % at 38.7 µM | AID 2315, 2010; in the data active = inhibition mostly above about 28%, no sharp cut-off; inactive = mostly below about 43%; also: 0% is about no effect
The depositor's hits bear a star; ? = inconclusive; · = no result shown; [ ] = another dose, or the depositor's remark. A selection: hits, their analogues and other compounds. The true share with any hit is near 21%. Unless noted, calls follow the shape of the dose curve; as a rule, active = well fitted curve in the direction sought with a large enough effect; inconclusive = small, poorly fitted or top-dose-only effect, or another doubt; inactive = no such curve, though single readings can be large; an effect the other way counts as inactive or inconclusive.

SMILES | Pf growth 96h | HCV inh | AMA1-RON2 inh | Pf growth 48h | Cycloheximide cs | Shiga toxin inh
O=C(c1ccc(S(=O)(=O)Cc2ccccc2Cl)c([N+](=O)[O-])c1)N1CCN(c2ccccn2)CC1 | 13.1µM* | ? | -8.9% | ? | -3.8 | -6.6
O=C(Oc1ccc(Cl)c2ccccc12)N1CCCCC1 | ? | ? | 20.9% | · | 32.1* | 71.9*
COc1ccc(Oc2ccccc2C=O)cc1 | 36.2% | -11.6% | 16.9% | 31.0% | -2.1 | 3.5
Cc1ccc(F)cc1C(=O)N1CCCCC1c1cc(C(=O)Nc2ccccc2)no1 (stereo not drawn) | · | · | -5.7% | · | · | ·
CC/C(=N/NC(=O)c1ccc(Br)o1)c1ccc(Cl)cc1 | -10.2% | -13.7% | 14.3% | -6.9% | 39.2* | 125.1*
CCSCC1COC(c2cccn2Cc2ccc(C)cc2)=N1 (stereo not drawn) | 38.7% | -23.1% | ? | ? | 38.7* | 91.1
CCc1ccc2c(c1)C(=O)CCC2 | · | 21.5% | -7.6% | · | · | ·
CC[C@]12c3[nH]c4cc(-c5ccco5)ccc4c3CCN1C(=O)[C@@H](CC(=O)NCc1cccc(C(F)(F)F)c1)C[C@@H]2C(=O)N1CCN(C(=O)c2ccco2)CC1 | · | ? | -23.6% | · | · | ·
COc1cc(NC(=O)CSc2ncnc3c2cnn3Cc2ccccc2)cc(OC)c1 | · | ? | ? | 11.7µM* | 15.5 | -9.2
Cn1c(SCC(=O)N2CCCC2=O)nc2ccccc21 | 37.4% | 7.8% | 23.3% | ? | 2.8 | 13.6
CNC(=S)N(CCc1c(C)[nH]c2ccc(C)cc12)Cc1ccc(OC)c(OC)c1 | 10.4µM* | ? | -4.6% | ? | -4.7 | -8.6
COc1cccc(NC=C2C(=O)OC3(CCCCC3)OC2=O)c1 | 28.8% | 1.7% | 4.9% | 28.6% | 19.9 | 67.5
N=c1n(CC(=O)c2ccc(Br)cc2)c2ccccc2n1Cc1ccccc1 | ? | ? | 17.3% | ? | · | ·
CC1(C(=O)O)CCN1C(=O)COc1ccc(Cl)cc1 (stereo not drawn) | · | · | 6.1% | · | · | ·
CCOC(=O)c1c(NC(C)=O)sc2c(OCC(O)CNC(C)(C)C)c(Br)ccc12 (stereo not drawn) | 16.0% | 4.47µM* | -3.8% | 67.7% | 6.9 | -10.5
O=C(OCC(=O)N1CCN(C(=O)c2ccco2)CC1)c1ccccc1NCCO | ? | 14.8% | 1.3% | -4.8% | · | ·
O=C(/C=C/c1cccs1)Nc1ccc(S(=O)(=O)Nc2ncccn2)cc1 | -8.6% | 10.6% | -2.9% | -7.9% | 0.8 | -7.7
Cc1ccnc(NC(=O)c2cccc(S(=O)(=O)N3CCCC3)c2)c1 | 40.8% | 13.9% | 8.9% | 48.5% | 24.7* | 22.4
CCCC(c1nnnn1Cc1ccccc1)N1CCN(c2ccccc2OC)CC1 (stereo not drawn) | ? | -4.7% | -8.6% | -20.6% | -5.3 | -8.9
COc1ccc(-c2cc(C(=O)Nc3cc(C)nn3-c3ccccc3)no2)cc1OC | -7.9% | ? | 9.9% | ? | -2.6 | 1.7
O=C(CN1C(=O)CCS(=O)(=O)c2ccccc21)Nc1ccc(Cl)cc1 | ? | 0.2% | -6.4% | 15.8% | -2.3 | 10.9
CC(C)(C)NC(=O)c1ccccc1NC(=O)C1CC(=O)N(C2CCCCC2)C1 (stereo not drawn) | 3.0% | -8.9% | -5.5% | -3.2% | -6.2 | 4.1
COc1ccc(C)cc1Nc1c2c(nc3ccccc13)CCC2 | 49.4% | ? | -9.5% | · | -3.3 | 5.1
Cc1ccc(NC(=S)Nc2ccc3cn[nH]c3c2)cc1 | 55.8% | -4.7% | -2.0% | 12.3% | 17.9* | 33.5
O=C(CSc1nnc(-c2ccc(OC(F)F)cc2)o1)N1CCOCC1 | ? | ? | 0.1% | 80.8% | 21.4* | 82.4*
SMILES | Pf growth 96h | HCV inh | AMA1-RON2 inh | Pf growth 48h | Cycloheximide cs | Shiga toxin inh
Cc1nc2c(-c3ccccc3)cnn2c(N2CCOCC2)c1C | 179.8% | -11.1% | 40.9% | 187.4% | 47.0* | 97.5*
CC(Sc1ccc(S(=O)(=O)N2CCN(C)CC2)cn1)C(=O)Nc1cccc(Cl)c1Cl (stereo not drawn) | · | ? | -18.7% | · | · | ·
CCN(CC)S(=O)(=O)c1ccc(Cl)c(NC(=O)COC(=O)/C=C/c2ccc(O)c(OC)c2)c1 | -8.1% | ? | 2.3% | -1.3% | 6.9 | 3.1
Nc1nc2c(nnn2Cc2ccc(Cl)c(Cl)c2)c(=O)[nH]1 | · | 12.1% | -11.6% | · | · | ·
O=[N+]([O-])c1ccc(N2CCCC2)cc1N1CCCC1 | 81.2% | 2.51µM* | ? | 2.6% | -1.8 | -9.6
CN(CC(=O)Nc1ccc(Cl)cc1)C(=O)CNC(=O)c1ccc(Br)o1 | 30.5% | -8.7% | 31.5% | -10.6% | · | ·
COc1ccc(N2C(=O)c3ccc(C(=O)Nc4ccc(NC(C)=O)cc4)cc3C2=O)cc1 | -3.6% | 18.5% | 3.6% | ? | -3.4 | -5.1
Cc1ccc(NC(=O)CSc2nnc(-c3ccccc3Br)o2)cc1C | ? | -22.4% | -4.2% | · | 3.9 | -10.3
COc1cccc(Oc2ccc(C(F)(F)F)cc2N)c1 | 46.1% | -12.0% | -0.8% | 52.2% | 28.9* | 86.9*
O=C(CNC(=O)c1ccccn1)N/N=C/c1ccc2c(c1)OCO2 | ? | 6.5% | 112.3% | 21.2% | 41.5* | 100.1*
COc1ccccc1C(=O)NCCCNC(=O)c1cnccn1 | ? | 10.6% | 8.2% | -0.9% | -5.7 | -4.6
CNC(=S)N/N=C/c1ccc(C(C)C)cc1 | · | -0.9% | 88.3% | · | · | ·
CNC(=S)N/N=C/c1ccc(N(C)C)cc1 | -86.7% | 10.0% | 37.3% | 39.8% | 54.1* | 77.2*
COc1ccc(CCNC(=O)c2ccc(N(C)S(=O)(=O)c3ccccc3)cc2)cc1 | ? | ? | -2.6% | 2.08µM* | 10.4 | -6.8
CCn1c(C)[n+](CCOCC[n+]2c(C)n(CC)c3cc(Cl)c(Cl)cc32)c2cc(Cl)c(Cl)cc21 | 10.4µM* | 21.0% | 6.8% | · | -2.9 | 1.3
CCOC(=O)c1ccc(NC(=S)NC(=O)COc2ccccc2)cc1 | 18.3% | 15.9% | 37.9% | 8.9% | 54.7* | -3.3
Cn1cccc1C(=O)Nc1nc(-c2ccccn2)cs1 | 14.7µM* | 14.1µM* | -8.7% | ? | 51.1* | 83.5*
Cc1ccc(Nc2nc(-c3c(C)nc4ccccn34)cs2)cc1 | 10.4µM* | ? | -1.2% | 11.7µM* | -0.8 | -11.5
Clc1ccc2nc3ccccc3cc2c1 | · | · | 2.3% | · | · | ·
O=C(c1ccccc1)N1CCN(S(=O)(=O)c2cccs2)CC1 | ? | -9.9% | 2.4% | -3.5% | -2.2 | -16.4
CC1CCCCC1NCC(=O)Nc1ccccc1-c1ccccc1 (stereo not drawn) | 14.7µM* | -6.7% | ? | ? | -4.0 | -5.9
CCCCc1ccc(S(=O)(=O)NC(=O)C2(C)CCN2C(=O)CCc2cccs2)cc1 (stereo not drawn) | · | · | -5.4% | · | · | ·

Screening data as filed in PubChem BioAssay.
